CYP2C19 inhib: blocks human cytochrome P450 2C19. AID 778. hit rate 21% among 96,000. P33261. inhibition, % at 5 µM. CYP2C19 Supersomes, luciferin-H EGE luminescence, 30 min;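 active = CYP2C19 inhibition above a set limit at 5 µM in the primary screen, cut at about 50% in these data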;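 note: plate controls were negative control wells for no effect and 2.5 mM tranylcypromine positive control for full effect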
Cav32 inh: inhibitors of human Cav3.2 T-type calcium channel. O95180. Cav3.2-expressing cells, Fluo-4 calcium fluorescence FDSS; hits give low values. hit rate 4% among 100,000. B-score at 10 µM;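 active = single-dose well whose peak fluorescence ratio is a statistical outlier from its plate by either plate-standardised score or position-corrected B-score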
CYP2C19 act: increases human CYP2C19 enzyme activity. AID 1025. 96,000 tested, under 10 active. P33261. recombinant CYP2C19, luciferin-H EGE luminescence; hits give high values; 0 = fully inhibited enzyme, 1 = untreated enzyme. activation factor at 5 µM;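 active = activation factor of at least 2 at 5 µM in the primary screen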;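 note: 0 = wells with 2.5 mM tranylcypromine and 1 = vehicle-only wells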
CYP2C9 inh: inhibitors of human CYP2C9 | inhibition, % at 5 µM | CYP2C9 Supersomes, luciferin-H conversion, luminescence | AID 777 | hit rate 20% among 96,000;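 active = blocking of liver enzyme CYP2C9 beyond about 50% at 5 µM, limit read from the data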
Target sequence (P11712 whole entry, looked up): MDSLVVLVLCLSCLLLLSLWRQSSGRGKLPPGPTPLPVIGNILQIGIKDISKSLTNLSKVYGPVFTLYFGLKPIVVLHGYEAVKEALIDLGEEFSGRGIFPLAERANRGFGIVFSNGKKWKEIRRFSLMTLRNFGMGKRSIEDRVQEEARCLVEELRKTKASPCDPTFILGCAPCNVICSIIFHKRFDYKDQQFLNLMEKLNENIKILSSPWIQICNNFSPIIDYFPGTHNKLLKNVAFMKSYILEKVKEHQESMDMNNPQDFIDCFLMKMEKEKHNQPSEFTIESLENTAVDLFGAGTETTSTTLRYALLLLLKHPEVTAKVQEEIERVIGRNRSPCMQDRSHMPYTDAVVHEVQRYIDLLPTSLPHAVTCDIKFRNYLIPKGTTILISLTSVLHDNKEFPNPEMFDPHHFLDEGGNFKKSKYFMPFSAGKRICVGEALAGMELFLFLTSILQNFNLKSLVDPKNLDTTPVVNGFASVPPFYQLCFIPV
CYP2C9 activ: CYP2C9 (human) activation. hit rate 1.4% among 96,000. P11712. recombinant CYP2C9, luciferin-H conversion, luminescence; hits give high values; factor 1 = untreated enzyme, 0 = blocked. activation factor at 5 µM. AID 1024;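 active = activation factor of 2 or more for CYP2C9 at a 5 µM dose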;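 note: 0 = sulfaphenazole-blocked wells and 1 = vehicle-only wells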
The depositor's hits bear a star; . = not tested or not shown. The list is not random: actives were taken first. Their share in the collection is about 27%.

SMILES	CYP2C19 inhib	Cav32 inh	CYP2C19 act	CYP2C9 inh	CYP2C9 activ
Cc1ccccc1OCCCC(=O)Nc1ccc(Br)cc1	14.0	-0.842	0.9	0.3	1
Cc1nnc(NC(=O)CSc2nnc(Cc3cccn3C)n2CCc2ccccc2)s1	11.7	0.381	0.9	23.5	0.8
COc1ccc(NC(=O)c2ccc(C(=O)c3cc(OC)ccc3OC)cc2)cc1	-0.2	0.738	1	10.6	0.9
Cc1ccc(NC(=O)/C(=C\C=C\c2ccccc2)NC(=O)c2ccccc2)cc1	46.5	-5.34*	0.5	67.7*	0.3
COc1cccc(C(=O)NC(Cc2ccccc2)c2ccc3c(c2)OCCCO3)c1 (centres undefined)	45.7	-0.886	0.5	75.2*	0.2
C=CCSc1nc(N)c2c(C)c(C)sc2n1	87.6*	0.786	0.1	58.1*	0.4
Cc1nnc(C)n1/N=C/c1ccc(-c2ccccc2)cc1	-3.3	1.24	1	-8.3	1.1
O=C(NCc1ccco1)c1ccc2c(c1)C(=O)N(Cc1ccccc1)C2=O	18.9	-4.74*	0.8	22.4	0.8
CCCCOCCCn1c(-c2ccco2)nc2nc3ccccc3nc21	49.7	0.642	0.5	52.5*	0.5
O=C(NCc1ccncc1)C1CCCCC1	11.9	-0.333	0.9	41.8	0.6
COc1cc2c(cc1OC)C(c1cc3cc(OC)c(OC)cc3[nH]c1=O)N(C(=O)C1CC1)CC2 (centres undefined)	25.4	0.75	0.7	61.3*	0.4
CCc1ccc(C2=NN(S(C)(=O)=O)C(c3cccs3)C2)cc1 (centres undefined)	55.8*	-1.99	0.4	41.1	0.6
CCC(C(=O)NCc1ccco1)N(C(=O)CNS(=O)(=O)c1ccccc1)c1ccc(OC)cc1 (centres undefined)	33.7	0.375	0.7	9.8	0.9
CCN(CC)S(=O)(=O)c1ccc(C(=O)NCCSc2c[nH]c3ccccc23)cc1	.	-4.61*	.	.	.
CC1=C(C#N)C(Nc2cccc(C)n2)(C(F)(F)F)C(=O)N1 (centres undefined)	75.3*	0.208	0.2	-7.2	1.1
COC(=O)c1ccccc1NC(=O)CN(C)S(=O)(=O)c1ccc(OC)cc1	72.5*	-0.207	0.3	-3.3	1
COC(=O)c1ccccc1OCC(=O)NC1CCCCC1	64.2*	0.432	0.4	49.0	0.5
CC1CCN(c2ccc(C(=O)NCCc3ccccc3)cn2)CC1	11.0	-1.95	0.9	66.6*	0.3
CC(C)C(=O)N1CCN(c2ccc(NC(=O)c3ccc4c(c3)OCCO4)cc2Cl)CC1	25.1	-0.7	0.7	34.8	0.7
COc1ccc(-c2csc(NC(C)c3nc4cc(C(F)(F)F)ccc4n3CCOCCO)n2)cc1 (centres undefined)	.	-1.29	.	.	.
CCOC(=O)c1c(C)[nH]c(C(=O)CN2C(=O)NC(C)(c3ccc4ccccc4c3)C2=O)c1C (centres undefined)	33.6	-0.0785	0.7	62.3*	0.4
O=C(CNC(=O)C1CCCCC1)NC1=NCCS1	15.1	0.046	0.8	10.3	0.9
O=C(COn1nnc2ccccc21)NCC1CCCCC1	55.2*	-0.572	0.4	5.1	0.9
O=C(NC1CCS(=O)(=O)C1)OC1CCCCC1 (centres undefined)	.	-2.35	.	.	.
COc1ccc(CNC(=O)CSc2nnc(C)s2)cc1	0.9	0.308	1	-15.3	1.2
SMILES	CYP2C19 inhib	Cav32 inh	CYP2C19 act	CYP2C9 inh	CYP2C9 activ
CCOC(=O)C1=C(CN2CCOCC2)NC(=O)NC1c1cc(C)ccc1C (centres undefined)	22.9	0.701	0.8	25.5	0.7
CC(C(=O)Nc1ccccc1C(=O)N1CCOCC1)N(c1ccccc1)S(C)(=O)=O (centres undefined)	.	0.478	.	.	.
COc1ccc(CN2CCCCC2C(=O)Nc2ccc(OC)c(OC)c2)cc1OC (centres undefined)	35.1	-2.31	0.6	44.2	0.6
CCn1c(CSCc2ccc(C)cc2)nnc1SCC(=O)N1CCN(c2ccccc2)CC1	34.3	-5.65*	0.7	77.6*	0.2
Cc1cc(C(=O)O)c(C)n1-c1ccccc1	21.8	0.331	0.8	64.6*	0.4
Cc1nn(-c2ccccc2)c(C)c1C(=O)OC/C(O)=C(\C#N)c1nc2ccccc2[nH]1	62.3*	.	0.4	64.4*	0.4
Cc1cccc(C)c1NC(=O)C(C)c1ccc(-c2ccccc2)c(F)c1 (centres undefined)	5.2	-4.31*	0.9	82.5*	0.2
Cc1cc(C(=O)CSc2nnc(-c3ccccc3F)o2)c(C)n1Cc1cccs1	96.2*	-4.93*	0	77.8*	0.2
O=C(CCCC(=O)OCC(F)(F)C(F)F)Nc1nccs1	51.3*	1.16	0.5	60.3*	0.4
O=C(COC(=O)CCc1ccc(S(=O)(=O)N2CCOCC2)cc1)Nc1ncc(C(F)(F)F)cc1Cl	-0.1	1.28	1	54.7*	0.5
O=C(CCN1CCCCC1)NCC1OCCc2ccccc21 (centres undefined)	86.4*	1.26	0.1	-9.0	1.1
O=C(Nc1ccc(Cl)cc1)c1cccs1	19.6	0.000443	0.8	-4.2	1
CCC/C=C(\CCC)C(NS(=O)(=O)c1cccc2cccnc12)c1ccc(C(=O)OC)cc1 (centres undefined)	.	-1.49	.	.	.
C=CCn1c(CNc2ccccc2)nnc1SCC(=O)N/N=C/c1ccccc1O	-4.1	-3.23	1	9.9	0.9
COc1ccc(C(=O)/C=C/c2ccc(O)cc2)cc1	.	1.05	.	.	.
CCNC(=O)c1ccc(-n2nc(C(F)(F)F)c3c2CCCC3)cc1	20.5	-3.85	0.8	-146.4	2.5*
Cc1ccc(C(=O)c2cc3c(cc2N)OCCO3)cc1	67.0*	.	0.3	67.9*	0.3
Cc1ccc(Cn2nnc3c(=O)n(CC(=O)N4CCN(c5ccccc5)CC4)cnc32)cc1	37.9	-1.51	0.6	6.2	0.9
O=C(Nc1cccc2nsnc12)c1ccc(-c2cccc(Cl)c2)o1	14.1	-0.227	0.9	6.7	0.9
O=C(NCc1cccc(Br)c1)C1CC(c2ccccc2C(F)(F)F)=NO1 (centres undefined)	.	-0.898	.	.	.
CCCCN(C(=O)NC(=O)Nc1cc(C)ccc1C)S(C)(=O)=O	34.9	0.0191	0.7	55.8*	0.4
O=C(NC1CCCCC1)c1sc(=S)n2c1[nH]c(=O)c1ccccc12	71.9*	-6.31*	0.3	94.9*	0.1
CCn1c(-c2ccc(N)cc2)nc2ccccc21	21.7	0.07	0.8	-8.2	1.1
Cc1ccc2cc(C(c3nnnn3C3CCCC3)N(Cc3ccccc3)Cc3ccco3)c(=O)[nH]c2c1 (centres undefined)	24.4	-2.62	0.8	34.6	0.7
O=C(Nc1c(F)cc(F)cc1Br)c1cc(-c2ccco2)on1	-16.2	-1.28	1.2	-97.0	2*
CCN(CC)C(=O)c1sc2nc(-c3ccncc3)[nH]c(=O)c2c1C	62.8*	.	0.4	20.8	0.8
CCOC(=O)CSc1nnc(Cn2nnc(-c3ccccc3)n2)n1CC	-0.8	0.17	1	-2.0	1
Cn1c2ccccc2c2c(C(=O)NCCCN3CCCC3=O)cn(C3CCCCC3)c(=O)c21	32.8	-0.0418	0.7	54.6*	0.5
NC(=O)C1=C[C@H](c2csc3ccccc23)C[C@H](OCCCCO)O1	.	0.353	.	.	.
Cc1ccccc1NC(=O)c1ccc(CSc2ncccn2)cc1	9.7	0.634	0.9	28.2	0.7
